Screening results deposited in PubChem by several laboratories.
The list is not random: actives were taken first. Their share in the collection is about 0.97%.
NOD2-RIPK2 inh: inhibitors of human NOD2-RIPK2 interaction; 360,000 tested, 0.38% active; CHO BLA complementation NOD2-RIPK2, CCF4 ratio; inhibition, % at 4.98 µM; AID 624267; in the data active = inhibition above about 21%
Target sequence (O43353 whole entry, looked up): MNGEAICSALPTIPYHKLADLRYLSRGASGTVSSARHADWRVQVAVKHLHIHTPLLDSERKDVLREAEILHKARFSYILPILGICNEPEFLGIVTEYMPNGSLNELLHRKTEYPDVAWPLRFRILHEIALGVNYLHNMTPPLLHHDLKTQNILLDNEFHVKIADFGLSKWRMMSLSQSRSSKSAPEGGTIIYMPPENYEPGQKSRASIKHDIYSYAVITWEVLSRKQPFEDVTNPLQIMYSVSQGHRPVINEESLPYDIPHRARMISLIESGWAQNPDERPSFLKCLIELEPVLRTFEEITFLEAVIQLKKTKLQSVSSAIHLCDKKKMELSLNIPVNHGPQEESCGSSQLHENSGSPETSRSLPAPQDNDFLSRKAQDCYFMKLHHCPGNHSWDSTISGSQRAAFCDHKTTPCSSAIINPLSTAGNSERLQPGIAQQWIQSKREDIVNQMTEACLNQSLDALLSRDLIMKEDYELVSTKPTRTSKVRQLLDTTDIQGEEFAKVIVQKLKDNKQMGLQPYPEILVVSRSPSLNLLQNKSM
TLR4-MyD88 BLA: blocks binding of human TLR4 to MyD88; O00206+Q99836; HeLa CL3-4 TLR4/MyD88 BLA complementation, FRET ratio; inhibition, % at 8.4 µM; 200,000 tested, 0.18% active; AID 861; in the data active = inhibition above about 25%
Beta2AR agonist: agonists of human beta-2 adrenergic receptor inducing internalization; response, % (test concentration not listed); 340,000 tested, 0.43% active; AID 504454; P07550; Am2.2-beta2AR cells, FAP receptor internalization, flow cytometry;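 active = response above a set limit, near 3 SD of response in nonfluorescent compounds, cut at about 42% in these data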
A1 inh: inhibitors of the anti-apoptotic protein A1, read as caspase activation; MEF A1-2A-BIM cells, Caspase-Glo 3/7 luminescence, 3 h; percent of clofoctol response, vehicle zero; caspase activation, % (test concentration not listed); 330,000 tested, 0.066% active; AID 2462;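 active = over half of replicate activation scores above 10%, or exactly half above 10 with the replicate mean above 10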
TLR9-MyD88 inh: blocks human TLR9 binding to MyD88. CHO BLA complementation TLR9-MyD88, CCF4 FRET ratio. inhibition, % at 4.98 µM. 340,000 tested, 0.21% active. AID 504734;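 active = inhibition above the mean over all tested compounds plus 3 SD, cut at about 21% in these data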
NTR1 ag: activates human neurotensin receptor 1; NTR1-U2OS beta-arrestin-GFP spot imaging, agonist mode; P30989; activation, % at 20 µM; 330,000 tested, 0.17% active;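 active = activation at or above 40% of the spot to cytoplasm intensity ratio, with at least 20 cells analyzed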
TLR4 MyD88 cnf: confirmation of human TLR4-MyD88 binding inhibitors. 350 tested, 50% active. inhibition, % at 8.4 µM. HeLa CL3-4 BLA complementation, CCF4 FRET ratio. shares compounds with TLR4-MyD88 BLA. AID 941;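 active = mean inhibition across three repeat runs above about 25% carried over from the earlier screen, limit read from the data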
BLA inh HeLa: inhibits beta-lactamase activity, counter-screen to TLR4-MyD88 binding inhibitors; shares compounds with TLR4-MyD88 BLA; HeLa BLA reporter, CCF4 FRET ratio; inhibition, % at 8.4 µM; 350 tested, 63% active;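 active = mean inhibition over three repeats above about 26% taken from the earlier screen, limit read from the data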;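 also: HeLa cells stably expressing beta-lactamase reporter as counterscreen for TLR4-MyD88 inhibitors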
Hits are given with their value.

How did COc1cc2c3nnc(-c4ccc(F)cc4)c-3cn(Cc3ccccc3F)c2cc1OC do in these assays?
NOD2-RIPK2 inh: inactive; TLR4-MyD88 BLA: 62; Beta2AR agonist: inactive; TLR9-MyD88 inh: inactive; TLR4 MyD88 cnf: 44; BLA inh HeLa: 84

How did CCCCOC(=O)CSc1nnc(-c2cc(OC)c(OC)c(OC)c2)o1 do in these assays?
NOD2-RIPK2 inh: inactive; TLR4-MyD88 BLA: 26; Beta2AR agonist: inactive; A1 inh: inactive; TLR9-MyD88 inh: inactive; NTR1 ag: inactive; TLR4 MyD88 cnf: inactive; BLA inh HeLa: inactive

Results for CCOc1ccc(-c2cc(C(=O)NN3CCN(C)CC3)c3cc(Cl)ccc3n2)cc1 ?
TLR4-MyD88 BLA: inactive; A1 inh: inactive; NTR1 ag: inactive

Results for CCSc1nnc(-c2sc3nnc(-c4ccccc4)c(-c4ccccc4)c3c2N)o1 ?
NOD2-RIPK2 inh: inactive; TLR4-MyD88 BLA: 40; Beta2AR agonist: inactive; A1 inh: inactive; TLR9-MyD88 inh: inactive; NTR1 ag: inactive; TLR4 MyD88 cnf: 47; BLA inh HeLa: 80

What do the screens show for `Oc1sc(C=Nc2ccccc2)c2ccccc12`?
NOD2-RIPK2 inh: inactive; TLR4-MyD88 BLA: 27; Beta2AR agonist: inactive; A1 inh: inactive; TLR9-MyD88 inh: inactive; NTR1 ag: inactive; TLR4 MyD88 cnf: inactive; BLA inh HeLa: 39

How did CCOc1ccc(S(=O)(=O)N2CCOCC2)c2ccccc12 do in these assays?
NOD2-RIPK2 inh: inactive; Beta2AR agonist: inactive; A1 inh: inactive; TLR9-MyD88 inh: inactive; NTR1 ag: inactive

How did Cc1ccc(S(=O)c2snnc2C)cc1 (stereo not given) do in these assays?
NOD2-RIPK2 inh: inactive; Beta2AR agonist: inactive; A1 inh: inactive; TLR9-MyD88 inh: inactive; NTR1 ag: inactive

How did COc1ccccc1NS(=O)(=O)c1cc([N+](=O)[O-])ccc1N/N=C/c1c(C)[nH]c2ccccc12 do in these assays?
NOD2-RIPK2 inh: inactive; TLR4-MyD88 BLA: 36; Beta2AR agonist: inactive; A1 inh: inactive; TLR9-MyD88 inh: inactive; NTR1 ag: inactive; TLR4 MyD88 cnf: inactive; BLA inh HeLa: 45

Results for COc1ccc(/C=N/Nc2ncccc2[N+](=O)[O-])c(OC)c1 ?
NOD2-RIPK2 inh: inactive; TLR4-MyD88 BLA: inactive; Beta2AR agonist: inactive; A1 inh: inactive; TLR9-MyD88 inh: inactive; NTR1 ag: inactive

What do the screens show for `O=C(c1cccc(-c2nnc(-c3ccccc3)o2)c1)N1CCCCC1`?
NOD2-RIPK2 inh: inactive; TLR4-MyD88 BLA: 28; Beta2AR agonist: inactive; A1 inh: inactive; TLR9-MyD88 inh: inactive; NTR1 ag: inactive; TLR4 MyD88 cnf: inactive; BLA inh HeLa: inactive

Results for COC(=O)Nc1sc2c(c1C(N)=O)CCCCCC2 ?
NOD2-RIPK2 inh: inactive; TLR4-MyD88 BLA: 26; Beta2AR agonist: inactive; A1 inh: inactive; TLR9-MyD88 inh: inactive; NTR1 ag: inactive; TLR4 MyD88 cnf: inactive; BLA inh HeLa: inactive

What do the screens show for `CCOc1ccc(/C=C2/SC(=O)NC2=S)cc1`?
NOD2-RIPK2 inh: inactive; TLR4-MyD88 BLA: inactive; Beta2AR agonist: inactive; A1 inh: inactive; TLR9-MyD88 inh: inactive; NTR1 ag: inactive

What do the screens show for `O=C1C=CC(=O)N1Cc1ccncc1`?
NOD2-RIPK2 inh: inactive; Beta2AR agonist: inactive; TLR9-MyD88 inh: inactive

Results for COc1cccc(C(=O)/C=C/Nc2cc(C)ccc2O)c1 ?
NOD2-RIPK2 inh: inactive; TLR4-MyD88 BLA: 27; Beta2AR agonist: inactive; A1 inh: inactive; TLR9-MyD88 inh: inactive; NTR1 ag: inactive; TLR4 MyD88 cnf: inactive; BLA inh HeLa: inactive

How did CCOc1ccc(C(C)(C)C)cc1S(=O)(=O)N1CCOCC1 do in these assays?
NOD2-RIPK2 inh: inactive; TLR4-MyD88 BLA: 27; Beta2AR agonist: inactive; A1 inh: inactive; TLR9-MyD88 inh: inactive; NTR1 ag: inactive; TLR4 MyD88 cnf: inactive; BLA inh HeLa: inactive

How did CN(C)c1ccc(/C=C/C(O)=C2/C(=O)N(C)C3(C)CC2c2ccccc2O3)cc1 (stereo not given) do in these assays?
TLR4-MyD88 BLA: 49; A1 inh: inactive; TLR4 MyD88 cnf: 35; BLA inh HeLa: 68

How did CCCCNC(=O)N1CCN(C/C=C/c2ccccc2)CC1 do in these assays?
NOD2-RIPK2 inh: inactive; TLR4-MyD88 BLA: 25; Beta2AR agonist: inactive; A1 inh: inactive; TLR9-MyD88 inh: inactive; NTR1 ag: inactive; TLR4 MyD88 cnf: inactive; BLA inh HeLa: inactive

What do the screens show for `CCCCNC(=O)CSc1nc2ccsc2c(=O)n1C1CCN(C(=O)OCC)CC1`?
NOD2-RIPK2 inh: inactive; TLR4-MyD88 BLA: 48; Beta2AR agonist: inactive; A1 inh: inactive; TLR9-MyD88 inh: inactive; NTR1 ag: inactive; TLR4 MyD88 cnf: inactive; BLA inh HeLa: inactive

What do the screens show for `S=c1[nH]nc(COc2ccccc2)n1/N=C/c1ccc(Cl)cc1`?
NOD2-RIPK2 inh: inactive; Beta2AR agonist: inactive; A1 inh: inactive; TLR9-MyD88 inh: inactive; NTR1 ag: inactive

Results for Nc1c(C(=O)Nc2ccccc2)sc2nc3c(c(-c4ccco4)c12)CCCC3 ?
NOD2-RIPK2 inh: inactive; TLR4-MyD88 BLA: inactive; Beta2AR agonist: inactive; A1 inh: inactive; TLR9-MyD88 inh: inactive; NTR1 ag: inactive

What do the screens show for `Cc1ccc(C)c(N(CC(=O)N/N=C/c2ccc(-c3ccc([N+](=O)[O-])cc3)o2)S(=O)(=O)c2ccccc2)c1`?
NOD2-RIPK2 inh: inactive; TLR4-MyD88 BLA: 55; Beta2AR agonist: inactive; A1 inh: inactive; TLR9-MyD88 inh: inactive; NTR1 ag: inactive; TLR4 MyD88 cnf: 58; BLA inh HeLa: 87

How did O=[N+]([O-])c1ccc(N/N=C/c2c[nH]c3ccccc23)c(S(=O)(=O)Nc2ccc(Cl)cc2)c1 do in these assays?
NOD2-RIPK2 inh: inactive; TLR4-MyD88 BLA: 57; Beta2AR agonist: inactive; A1 inh: inactive; TLR9-MyD88 inh: inactive; NTR1 ag: inactive; TLR4 MyD88 cnf: 43; BLA inh HeLa: 65

Results for COc1ccc(S(=O)(=O)N2CCCC(C(=O)NCc3ccccn3)C2)cc1Cl (stereo not given) ?
NOD2-RIPK2 inh: inactive; TLR4-MyD88 BLA: 26; Beta2AR agonist: inactive; A1 inh: inactive; TLR9-MyD88 inh: inactive; NTR1 ag: inactive; TLR4 MyD88 cnf: inactive; BLA inh HeLa: inactive

What do the screens show for `Cc1ccc(S(=O)(=O)NC2=C(N3CCN(c4ccccc4F)CC3)C(=O)c3ccccc3C2=O)cc1`?
NOD2-RIPK2 inh: inactive; TLR4-MyD88 BLA: inactive; Beta2AR agonist: inactive; A1 inh: inactive; TLR9-MyD88 inh: inactive; NTR1 ag: inactive

What do the screens show for `CCOC(=O)C1=C(C)N=c2s/c(=C\c3ccc(OC(C)=O)c(OCC)c3)c(=O)n2C1/C=C/c1ccccc1` (stereo not given)?
NOD2-RIPK2 inh: inactive; TLR4-MyD88 BLA: 54; Beta2AR agonist: inactive; A1 inh: inactive; TLR9-MyD88 inh: inactive; NTR1 ag: inactive; TLR4 MyD88 cnf: 26; BLA inh HeLa: inactive
